Among all 3,300 compounds or so, about 280 (8.5%) were called active. This is one part of a sample in which actives are shown more often than they occur. A number with no mark means an inactive call.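 Rule for the calls: active = mean growth inhibition over the two runs of 50% or more; inactive = mean growth inhibition under 50%.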
experiment: A549 NSCLC cell proliferation inhibitors – ATP luminescence, human non-small cell lung line, primary screen (AID 371); settings: at 10 µM, stronger effect = higher value;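 note: compound exposure lasted 72 h before the ATP read; 0% = untreated cell signal and 100% = no luminescence left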

Row | Compound | growth inhibition
1 | CCOC(=O)c1cc2cc(OC)ccc2[nH]1 | 15.9%
2 | CSc1nc(N)nc(SCC(=O)C23CC4CC(CC(C4)C2)C3)c1C#N | 74.9% (active)
3 | O=C1C(=O)N(CCN2CCOCC2)C(c2ccccn2)/C1=C(/O)c1ccccc1 (configuration not stated) | 4.51%
4 | COc1cccc(C2=CC(c3ccc(N(C)C)cc3)n3nnnc3N2)c1 (configuration not stated) | 58.6% (active)
5 | CCCC(C)n1[nH]c(=O)cc1N (configuration not stated) | -3.66%
6 | CCn1cc(C(=O)NCc2ccccn2)c(=O)c2cc(F)c(N3CCN(C)CC3)cc21 | -0.7%
7 | CC1CCc2cc(F)cc3c(O)c(C(=O)NCC4CCCO4)c(=O)n1c23 (configuration not stated) | 61.9% (active)
8 | CCN(CC)c1ncc(C)c(=O)[nH]1 | -0.05%
9 | CSC1=C(C#N)C(C)CC(=O)N1 (configuration not stated) | -1.22%
10 | COc1ccc(-c2ncncc2-c2csc(C)n2)c(O)c1 | 3.39%
11 | Clc1ccc2c(c1)C(N1CCNCC1)=Nc1ccccc1O2 | 31.9%
12 | COc1ccccc1-n1c(N)c(C(=O)NCC2CCCO2)c2nc3ccccc3nc21 (configuration not stated) | 52.9% (active)
13 | COCc1cc(=O)[nH]c(Nc2nc3ccc(C)cc3o2)n1 | 70.6% (active)
14 | CCN(CC)CCN1C(=O)c2ccccc2NC1c1cc(OC)c(OC)c(OC)c1 (configuration not stated) | 0.59%
15 | N#CC1=C2SCC(O)(c3ccccc3)N2C(=O)CC1c1ccccc1 (configuration not stated) | 61.5% (active)
16 | c1ccc(-c2ccc(C(c3ccccc3)n3ccnc3)cc2)cc1 (configuration not stated) | 78.7% (active)
17 | Cc1nc2ccccn2c(=O)c1CCN1CCC(C(=O)c2ccc(F)cc2)CC1 | 6.06%
18 | C#CCSC1=C(C#N)C(c2cccs2)C(C(=O)OCC)=C(C)N1 (configuration not stated) | 47.5%
19 | COc1cccc(Cn2c(NCc3ccco3)nc3c2c(=O)n(C)c(=O)n3C)c1 | 51.8% (active)
20 | CC1(C)Cc2c(C#N)c(N3CCOCC3)nc(-c3ccccc3)c2CO1 | 13.6%
21 | O=C(CCC1CCCC1)N1CCC(N2CCN(c3ccccc3)CC2)CC1 | 17.9%

Row | Compound | growth inhibition
22 | Cc1cc(=O)n2[nH]c(N3C(=O)CCC3=O)nc2n1 | 1.01%
23 | CC1CC(C(F)(F)F)n2ncnc2N1 (configuration not stated) | 2.4%
24 | CCOC(=O)c1[nH]c2ccc(F)cc2c1NC(=O)CCN1CCSCC1 | 0.98%
25 | COCCOCCOCCC(=O)NC1CC2CCC1(C)C2(C)C (configuration not stated) | 0.85%
26 | CCOC(=O)/C(C#N)=C1/SC(CCO)C(=O)N1c1ccccc1 (configuration not stated) | -8.59%
27 | CCOC(=O)c1nc2nc(C)c(Cl)c(=O)n2[nH]1 | -2.82%
28 | CCCCNC(=O)N1CCOCCOCCN(C(=O)NCCCC)CCOCC1 | 2.17%
29 | CC1(C)CC(=O)C2=C(C1)OC(N)=C(C#N)C2C1C=CCCC1 (configuration not stated) | 5.77%
30 | O=C(O)C1CSC(CCc2ccccc2)N1 (configuration not stated) | 5.85%
31 | COCCOC(=O)c1c(C)oc2ccc(OC(=O)COc3c(F)c(F)c(F)c(F)c3F)cc12 | 5.03%
32 | CC1(C)Cc2c(c(N3CCOCC3)nc3snc(N)c23)CO1 | 91% (active)
33 | C[C@]12CC[C@@H]3c4ccc(O)cc4CC[C@H]3[C@@H]1CCC2=O | 14.8%
34 | N#CCSc1nc2c(c(=O)n1Cc1ccco1)C1(CCCC1)Cc1ccccc1-2 | 30.2%
35 | CCC(C(=O)OCCN(CC)CC)c1ccccc1 (configuration not stated) | 5.51%
36 | Oc1c(I)cc(I)c2cccnc12 | 74.1% (active)
37 | CCOc1ccc2nc(NC(NC(=O)CC)(C(=O)OC)C(F)(F)F)sc2c1 (configuration not stated) | 20.7%
38 | COc1ccc(CCN2CCC(Nc3nc4ccccc4n3Cc3ccc(F)cc3)CC2)cc1 | 95.5% (active)
39 | COc1ccc(C2C=C(c3ccc(C)cc3)Nc3ncnn32)cc1 (configuration not stated) | 30.1%
40 | O=C1c2ccccc2C(=O)N1CCN1CCc2ccccc21 | 8.36%
41 | Cc1cccc(N2C(=O)CC(N3CCN(Cc4ccc(Cl)cc4)CC3)C2=O)c1 (configuration not stated) | -1.79%
42 | CC1N(O)C(c2ccc(Cl)cc2Cl)N(O)C1(C)C (configuration not stated) | -11.8%

Row | Compound | growth inhibition
43 | CCOC(=O)c1ccc(N2C(=O)CC(Sc3nnc(C)s3)C2=O)cc1 (configuration not stated) | -4.68%
44 | CC(C)(C#N)C(C)(C)c1nn[nH]n1 | -3.48%
45 | Cc1noc(NS(=O)(=O)c2ccc(NC(=O)COc3ccccc3)cc2)c1C | -8.3%
46 | CCOc1cccc(-c2nnc3sc(-c4cccs4)nn23)c1 | 2.48%
47 | CCOC(=O)C1=C(C)OC(N)=C(C#N)C1c1cc2ccccc2nc1N1CCCCC1 (configuration not stated) | 22.5%
48 | COc1ccc(OC)c(NC(=O)CSC2=C(C#N)C(c3ccco3)C3=C(CCCC3=O)N2)c1 (configuration not stated) | 16.1%
49 | O=C(CCCN1C(=O)c2ccccc2C1=O)N1CCC(c2ccccc2)C1 (configuration not stated) | -0.61%
50 | CC(NC(=O)c1ccc(=O)oc1)c1ccccc1 (configuration not stated) | 3.88%
51 | CCOc1ccc2c(C)nc(NC3=NC(C)(C)C=C(C)N3)nc2c1 | 72% (active)
52 | CCOC(=O)C(OC(=O)c1sc(=S)n(C)c1C)C(C)=O (configuration not stated) | -4.85%
53 | O=C1CC(NCc2ccncc2)C(=O)N1c1ccc(Cl)cc1 (configuration not stated) | -4.36%
54 | Cn1c(=O)c2c3c(sc2n2c(SCc4ccccc4)nnc12)CCCC3 | 8.25%
55 | COCCCNC(=O)c1c(N)n(/N=C/c2cccs2)c2nc3ccccc3nc12 | 17%
56 | N=c1c(C(=O)NCc2ccccc2)cc2c(=O)n3ccccc3nc2n1Cc1ccco1 | 90.5% (active)
57 | C=CCn1c(=N)c(C(=O)OCC)cc2c(=O)n3cccc(C)c3nc21 | 16.9%
58 | CN(C)CCCn1c(NC(=O)C2CCCCC2)nc2ccccc21 | 1.53%
59 | CCCSc1nnc2n(Cc3ccccc3)c(=O)c3c4c(sc3n12)CCC4 | 13.6%
60 | CC(NCCC(c1ccccc1)c1ccccc1)c1ccccc1 (configuration not stated) | 90.6% (active)
61 | CC1(C)Cc2c(C#N)c(N3CCOCC3)nc(Cc3ccccc3)c2CO1 | 16.7%
62 | Cc1cccc(NC(=O)c2c(C)cc(=O)oc2C)n1 | -3.57%

From PubChem BioAssay AID371 (SRMLSC, 2006)
